Screens from PubChem BioAssay.
Rows were chosen to be rich in hits. Some 19% of all compounds tested hit in one or more screens of this group.
IL1B secr inh: blocks inflammasome-driven IL-1 beta release | 360,000 compounds, 4.7% hits | THP-1 LPS/ATP IL-1B secretion, AlphaLISA, 16 h; hits give low values | activity change, % at 57.5 µM | AID 743279; in the data active = activity change below about -50%; inconclusive = mostly about -30% to -49%
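THP-1 cells pretreated 1 hr with compounds (up to 57.5 uM final), then stimulated with LPS (250 ng/mL final) plus ATP (1.25 mM final); secreted IL-1B measured by AlphaLISA after 16 hr, decreased signal indicating inhibition.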
DT40 TDP1 no CPT: qHTS for Inhibitors of human tyrosyl-DNA phosphodiesterase 1 (TDP1): qHTS in cells in absence of CPT; Potency, µM (top dose mostly 46.2 µM), inactives show top-dose activity change, negative = growth inhibition, hits mostly inhibitors; DT40 Tdp1-/- hTDP1 cells, no CPT, ATP luminescence, 48 h; 420,000 compounds, 15% hits; note: potency is the fitted concentration of half-maximal effect; nearly all actives have a fitted effect of over 55% in size
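A cellular qHTS used chicken DT40 cells lacking endogenous Tdp1 but carrying stably transfected human TDP1. Compounds were applied without camptothecin, and cell growth kinetics were judged by ATP-dependent luminescence after ≥48 hr.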
HT1080 IDH1KD tx: toxicity to HT-1080 IDH1 knockdown cells (counter line); HT-1080 IDH1 knockdown viability, ATP luminescence, 48 h; Potency, µM (doses to about 46.1 µM), for the others: at the highest dose activity, negative = toxicity, hits mostly cytotoxic; 360,000 compounds, 2% hits;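 note: potency is the fitted concentration of half-maximal effect; 0% = DMSO wells and -100% = cell-free medium wells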
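Viability of IDH1-knockdown HT-1080 fibrosarcoma cells was assessed by CellTiter-Glo after 48 h at 37 °C with titrated compound; concentration-effect curves were classified by fit quality and response size.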
HT1080NT lethal: kills 2HG-producing HT-1080-NT fibrosarcoma cells | Potency, µM (top dose mostly 46.1 µM), inactives show at the top dose activity, negative = less viability, usual class: cytotoxic | 360,000 compounds, 1.6% hits | AID 686970 | HT-1080-NT fibrosarcoma viability, CellTiter-Glo ATP luminescence, 48 h;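 note: NT is the 2HG producing partner of a matched IDH1 knockdown line; potency is the fitted concentration of half-maximal effect; 0% = DMSO-treated cells and -100% = media-only wells without cells; nearly all actives have a fitted effect of over 55% in size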
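HT-1080-NT fibrosarcoma cells (2HG-overproducing), 750 cells/well in RPMI with 5% FBS, dosed after 2 h and incubated 48 h at 37C. CellTiter-Glo luminescence normalized to DMSO and no-cell wells; concentration-response curves fitted and classed.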
TDP1 cell CPT: growth inhibition of DT40 Tdp1-/-;hTDP1 cells with camptothecin (screen for TDP1 inhibitors). chicken DT40 Tdp1-/-;hTDP1 cells + 20 nM CPT, ATP luminescence, 48 h. Potency, µM (highest dose often 46.2 µM), inactives show top-dose activity change, negative = growth inhibition, most hits filed as inhibitors. 420,000 compounds, 12% hits; note: potency is the fitted concentration of half-maximal effect; nearly all actives have a fitted effect of over 55% in size
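Cell growth measured by CellTiter-Glo luminescence after a minimum 48 h, 37 C compound exposure with 20 nM CPT in Tdp1-knockout DT40 cells stably expressing hTDP1, seeded 400/well; qHTS titration format.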
* hit, by the source's call; u = inconclusive; x = no result shown; [ ] = dose if it differs, or a comment. Unless noted, calls come from the whole dose curve; as a rule, active = well fitted curve in the direction sought with a large enough effect; inconclusive = small, poorly fitted or top-dose-only effect, or another doubt; inactive = no such curve, though single readings can be large; an effect the other way counts as inactive or inconclusive. Unless noted, % is set by controls: 0 for no effect and ±100 for the full control effect.

SMILES | IL1B secr inh | DT40 TDP1 no CPT | HT1080 IDH1KD tx | HT1080NT lethal | TDP1 cell CPT
COc1ccc(C2c3ccc(O)cc3Oc3ncn4nc(-c5ccncc5)nc4c32)cc1OC (configuration not stated) | -70* | 23µM* | 0% | -15% | u
CCN(CC)c1ccc(/C=N/NC(=O)OC)c(O)c1 | -9 | 26µM* | 12%[9.24 µM] | -7% | u
O=C(CCS(=O)(=O)c1cccc2nsnc12)NCc1ccccc1Cl | 45 | -8% | 1% | 2% | -19%
Nc1nc(-c2cc(Cl)cc(Cl)c2OC(F)F)cs1 | 2 | -18% | -1% | -2% | -2%
COc1ccc(N(C(=O)c2ccco2)C(C(=O)NC2CCCC2)c2cccs2)c(OC)c1 (configuration not stated) | 14 | u | -9% | 4% | -24%
CN1CSC2=C(C#N)C(c3cccc(OCc4ccccc4)c3)CC(=O)N2C1 (configuration not stated) | 12 | u | -1% | u | 21µM*
COC(=O)c1ccccc1NC(=O)CN1CCC(NC(=O)c2ccc(C)cc2)CC1 | 16 | 26µM* | 7% | 1% | u
Cn1cc(C(=O)Nc2ccc(Cl)c(Cl)c2)cn1 | 0 | u | -7% | 0% | u
CC1c2cc3c(cc2CCN1CC(=O)Nc1ccc(S(=O)(=O)N2CCCC2)cc1)OCCCO3 (configuration not stated) | -28 | -25% | -11% | -5% | u
O=C(Nc1ccc2nc(SCC(=O)N3CCc4ccccc43)sc2c1)c1ccc(F)cc1 | x | 8.2µM* | x | x | 10µM*
CCCCOCCCNC(=O)CC(C)c1ccccc1 (configuration not stated) | 6 | -20% | 14% | 8% | 2%
COc1ccc(NC(=O)Nc2nnc(C(C)C)s2)cc1 | -20 | u | -12% | -3% | -20%
CCc1ccc2[nH]c3nc(N/N=C/c4ccc(O)cc4O)nnc3c2c1 | 150 | u | 5.2µM* | u | u
CSCC[C@H](NC(=O)c1cccs1)C(=O)N1CCC2(CC1)NCCc1[nH]cnc12 | -85* | 2% | 8% | 2% | -2%
COc1ccc2nc(N3CCCC(C(=O)NCCCN4C(C)CCCC4C)C3)sc2c1 (configuration not stated) | -70* | -23% | -18% | -6% | 10%
Cc1cc(C)nc(NC(=O)Cc2ccc(Br)cc2)n1 | -9 | 5% | 6% | 4% | -9%
O=C(O)CN1C(=O)c2ccc(Oc3ccc4c(c3)C(=O)N(CC(=O)O)C4=O)cc2C1=O | 17 | 2% | 12% | 11% | 8%
O=C(CN1C(=O)/C(=C\c2ccc(F)cc2)Oc2ccccc21)NCc1ccco1 | 7 | -26% | 11% | 13% | -8%
COc1ccc(CN(CCc2ccccc2)Cc2ccccc2)cc1OC | 30 | u | -17% | -13% | u
O=C(COc1cccnc1[N+](=O)[O-])c1ccc(Cl)s1 | -11 | 16µM* | 2% | 13% | 16µM*
Cc1cccc(-c2nn(-c3ccccc3)cc2CNCCO)c1 | x | 13µM* | x | x | u
N#C/C(=C\c1c(Oc2ccc(Cl)cc2)nc2ccccn2c1=O)C(=O)NC1CCS(=O)(=O)C1 (configuration not stated) | -100* | u | u | -13% | -14%
O=C1c2ccccc2N2C(=O)c3ccccc3C2N1O (configuration not stated) | -15 | -19% | 0% | -15% | -9%
Nc1[nH]n2c(=O)c3c(nc2c1N=Nc1ccc(Cl)cc1)CCCC3 | -19 | u | -2% | -3% | u
FC(F)(F)c1ccc(C2[C@H]3CN(Cc4cccnc4)[C@H](c4ccccc4)C34CC2(c2ccccc2)C4)cc1 (some centres not stated) | 9 | u | u | -9% | 18µM*
SMILES | IL1B secr inh | DT40 TDP1 no CPT | HT1080 IDH1KD tx | HT1080NT lethal | TDP1 cell CPT
Cc1[nH]n(-c2ccccc2)c(=O)c1N=Nc1ccc2c(c1)OCCO2 | 12 | u | 15% | 11% | u
CN1CCN(S(=O)(=O)c2ccc(N(C)Cc3cccc(F)c3)nc2)CC1 | -6 | -9% | -7% | -2% | 7%
N#Cc1c(-c2ccccc2)nc2n(-c3ccccc3)nc(C(=O)Nc3ccccc3)n2c1=O | 0 | 7.3µM* | 20% | 44% | u
O=C(CSc1nc2ccccc2s1)N1c2ccccc2Sc2ccc(Cl)cc21 | -1 | u | -5% | -1% | u
O=C1CCCc2oc3ccc(NS(=O)(=O)c4cccc5cccnc45)cc3c21 | 26 | 23µM* | -12% | -17% | u
Cc1ccc2[nH]c3c(=O)n(CC(=O)N4CCCCC4)ncc3c2c1 | x | 17% | x | x | -16%
CCc1cccc(C)c1NC(=O)CN1C(=O)NC(C)(CCC(C)C)C1=O (configuration not stated) | 8 | -16% | 2% | 2% | -2%
C=CCOc1ccc(/C=C/C(=O)OCC(=O)N2CCN(S(=O)(=O)c3ccc(C)cc3C)CC2)cc1 | 15 | 7.3µM* | 14% | 2% | u
COc1cc(N/N=C/c2ccccc2O)ncn1 | 43 | 1.5µM* | u | u | 1.6µM*
O=[N+]([O-])c1ccc(-c2cn3ccccc3n2)cc1 | u | u | 1% | -2% | u
C=CCOc1ccc(C(=O)Nc2ccccc2C(=O)NCc2cccnc2)cc1 | -26 | 8.2µM* | 23µM* | 21µM* | 6.5µM*
COC(=O)c1ccc(CSc2nc3ccc(S(N)(=O)=O)cc3[nH]2)cc1 | -101* | 1% | -2% | 5% | -4%
CCCCn1nnnc1C(c1ccccc1)N1CCN(c2ccc(C)cc2)CC1 (configuration not stated) | -27 | 18µM* | -25% | -21% | u
COc1cc(CNc2ncnc3c2ncn3[C@H]2CN(Cc3ccc(F)cc3)C[C@@H](CO)O2)cc(OC)c1OC | 0 | u | 3% | 19% | 21µM*
